Screening results: PubChem BioAssay, several laboratories
Hits are enriched below; roughly 4.4% of the tested compounds scored in any of these assays.
tim10-1 inh – growth inhibitors of tim10-1 mutant yeast, primary screen, luminescence, uHTS. S. cerevisiae tim10-1 ts strain growth, BacTiter-Glo, 24 h. inhibition, % at 20 µM. hit rate 2.2% among 330,000. AID 463190, 2010;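 active = inhibition of at least 40%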;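 also: mutant grown at 25 °C; 0% = DMSO wells with yeast and 100% = wells holding no yeast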
PfHsp90 set2 – growth inhibition of PfHsp90-expressing yeast, primary screen, antimalarial PfHsp90 inhibitor project, S. cerevisiae, BacTiter-Glo luminescence, single point, set 2 | hit rate 0.32% among 310,000 | inhibition, % at 9.4 µM | BacTiter-Glo ATP, 48 h; yeast lacking PDR1 and PDR3 efflux regulators;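 active = every replicate shows inhibition above about 80%, whatever the replicate mean, limit read from the data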;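 also: 0% = DMSO neutral controls and 100% = 20 µM radicicol positive controls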
SUMO Mot1 rescue – yeast Mot1-301 growth rescue at high temperature, primary screen, SUMOylation pathway inhibitor project, S. cerevisiae, ATP luminescence, 38.5C; S. cerevisiae Mot1-301 growth rescue; percent above DMSO median, 100 means doubled; hit rate 1% among 320,000; AID 2716, 2010; growth rescue, % at 18.8 µM;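 active = every valid replicate shows activation above 250% relative to neutral control wells; inactive = the rest, any valid replicate at or below 250%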;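 also: OY570 slx delta 5 strain wells were the positive control but not used for scaling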
tim23-1 inh – growth inhibitors of tim23-1 mutant yeast, primary screen, luminescence, uHTS | hit rate 1.3% among 330,000 | S. cerevisiae tim23-1 growth, BacTiter-Glo luminescence, 24 h | inhibition, % at 20 µM;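 active = growth inhibition of the mutant yeast at or above 50%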;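 also: temperature-sensitive mutant grown at 25 °C; plate controls were DMSO-treated mutant yeast for no effect and medium wells lacking yeast for full effect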
TIM10 inh – growth inhibitors of isogenic TIM10 control yeast, primary screen, counter-screen for tim10-1 yeast inhibitor project, luminescence, uHTS. S. cerevisiae TIM10 strain growth, BacTiter-Glo luminescence, 24 h. hit rate 1.4% among 330,000. inhibition, % at 10 µM;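 active = inhibition of 40% or more at the single tested concentration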;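 also: wild-type TIM10 isogenic control strain grown at permissive 25 °C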
tim10-1 confirm – growth inhibitors of tim10-1 mutant yeast, confirmation, single concentration, luminescence, S. cerevisiae; shares compounds with tim10-1 inh; hit rate 56% among 7,400; inhibition, % at 20 µM; S. cerevisiae tim10-1 ts strain growth, BacTiter-Glo, 24 h;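 active = inhibition of yeast growth at or above a set limit in either of two repeat tests at 20 µM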;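 also: tim10-1 mutant grown at permissive 25 °C to find synthetic lethal compounds; 0% = DMSO yeast wells and 100% = medium wells without yeast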
Numbers without * were called inactive; i = inactive; . = no result given.

SMILES	tim10-1 inh	PfHsp90 set2	SUMO Mot1 rescue	tim23-1 inh	TIM10 inh	tim10-1 confirm
CCOC(=O)c1c(C)[nH]c(C(=O)Nc2ccc3c(c2)OCO3)c1C	42.9*	.	33.6	45.1	38.6	31.7*
O=C1C2Sc3[nH]c(=O)sc3C(c3ccccc3)C2C(=O)N1c1ccc(Cl)cc1 (centres undefined)	42.1*	-0.1	.	39.9	39.2	28.9
CCOC(=O)c1sc2nc(C)cc(C)c2c1N	22.0	.	.	6.4	12.5	.
Cc1ccc(Cc2cc(-c3ccc(C)cc3)n[nH]c2=O)cc1	-14.3	-0.2	285.9	33.8	11.9	.
Cc1ccccc1NS(=O)(=O)c1cc(C(=O)N2CCc3ccccc3C2)ccc1C	42.3*	.	9.2	37.0	4.5	32.7*
O=C(COC(=O)Cn1cnc2ccccc2c1=O)Nc1ccccc1OC(F)F	7.8	-1.9	-21.4	15.2	0.2	.
CC(C)(C)C(=O)Nc1nnc(SCc2ccc(F)cc2)s1	49.9*	.	6.2	35.6	22.3	44.3*
COc1cnc(-c2ccccn2)nc1Sc1ccccc1	41.3*	-42.8	13.0	48.4	13.5	42.7*
O=C([C@@H]1CCCN1C(=O)c1cccs1)N1CCN(S(=O)(=O)c2cccc(F)c2)CC1	2.6	4.7	-2.0	12.3	-1.1	.
COc1ccc(CN2CCN(CCSc3ccc(C)cc3)CC2)c(OC)c1OC	5.0	-0.3	37.5	3.1	-0.1	.
CCCN1Cc2cccc(C(=O)Nc3ccc(C)cc3)c2C1=O	15.4	.	53.2	3.9	8.9	.
CCOc1ccccc1N1CCN(C(=S)NCc2ccco2)CC1	17.2	15.3	-3.4	26.2	10.3	.
O=C(NC(=S)NNC(=O)c1ccco1)c1ccc(Br)cc1	41.2*	2.7	-16.7	7.2	9.3	29.1
Nc1nc(-c2ccccc2)c(-c2ccc([N+](=O)[O-])cc2)s1	46.4*	0.8	180.6	38.2	26.1	16.2
CCOC(=O)C(=COC(=O)c1ccccc1)NC(=O)Cc1ccccc1	.	3.7	.	.	.	.
COc1cc2c(cc1OC)C(COc1cccc(C(F)(F)F)c1)NCC2 (centres undefined)	46.7*	0.5	-5.5	39.8	39.7	47.4*
CCSc1nc2c(cnn2-c2ccc(C)cc2)c(=O)[nH]1	40.9*	-18.0	-16.3	16.8	14.5	-5.7
COCC(C)n1c(C)cc(C(=O)COC(=O)c2cccn2C)c1C (centres undefined)	-10.3	-12.0	-3.4	3.3	17.9	.
CC(C)Nc1nc(Cl)nc(NCCOc2ccccc2)n1	40.1*	14.9	0.0	-12.0	8.1	22.6
O=C(Nc1ccc2c(c1)OCCO2)c1ccc(Br)cc1	-18.9	0.0	3.8	0.6	-11.8	.
COC(=O)C(NC(=O)CCC(=O)N[C@@H](C(=O)OC)c1ccccc1)c1ccccc1 (some centres undefined)	-10.5	.	-5.7	-6.0	1.6	.
COc1cccc(/C=N/NC(=O)CCn2c3ccccc3c3ccccc32)c1	5.5	-18.7	-16.1	6.7	9.5	.
O=C1c2ccccc2C(Nc2ccc3c(c2)OCCO3)N1Cc1ccccc1 (centres undefined)	40.0	6.2	-10.4	39.2	23.1	7.1
CC(C)(C)c1cc(/C=N/NC(=O)C[n+]2ccccc2)cc(C(C)(C)C)c1O	13.4	-0.3	6.0	19.4	0.6	.
O=C(CNc1cccc2ccccc12)N/N=C/c1cccc(Oc2ccccc2)c1	41.8*	-13.5	19.7	0.1	34.0	28.0
SMILES	tim10-1 inh	PfHsp90 set2	SUMO Mot1 rescue	tim23-1 inh	TIM10 inh	tim10-1 confirm
CCOc1ccc2nc(NCCNC(=O)c3cc(OC)c(OC)c(OC)c3)c(C#N)cc2c1	8.1	-0.7	14.2	9.9	15.7	.
Nn1c(-c2cccc(O)c2)nnc1-c1cccc(O)c1	.	20.6	.	.	.	.
CN1CCN(NC(=O)c2c(-c3ccccc3)sc3ccccc23)CC1	12.0	.	6.8	3.5	6.9	.
O=C(CN(Cc1ccc(F)cc1)C(=O)CCC(=O)Nc1nccs1)NCC1CCCO1 (centres undefined)	-24.8	-12.2	-1.5	-3.6	2.2	.
COc1ccccc1OCC(=O)OCC(=O)NCCN1C(=O)CSC1=O	16.8	.	-4.5	-1.6	-12.5	.
CCN(c1ccccc1)S(=O)(=O)c1ccc(OC)c(NC(=O)C2=NN(c3ccccc3)C(=O)CC2)c1	11.6	-12.6	.	2.4	7.6	.
CC(C)(C)c1ccc(/C=C(\C#N)C(=O)NCCN2CCOCC2)cc1	40.1*	.	0.1	43.4	32.4	32.5*
O=C(CCS(=O)(=O)Cc1ccccc1)N1CCc2ccccc2C1	47.1*	16.4	-13.6	46.0	27.6	40.0*
O=C(CNC(=O)c1ccc(Br)o1)NC1CCCCC1	3.0	-21.3	1.1	2.5	-12.3	.
CCOC(=O)C1CCN(C(=O)c2cccc(N3C(=O)NC4CC3(C)Oc3ccc(C)cc34)c2)CC1 (centres undefined)	13.7	-15.1	-9.6	11.1	4.6	.
Cc1ccc(NC(=O)c2cnccn2)cc1C	-17.6	2.6	-8.1	6.6	-9.5	.
CCN(C(=O)CSc1nnc(C)c(=O)[nH]1)c1cccc2ccccc12	13.1	-5.1	4.5	-0.7	5.3	.
COc1ccc(CCNC(=O)CCc2nc3sc4c(c3c(=O)[nH]2)CCCC4)cc1	97.5*	11.9	-2.4	-8.7	2.3	-7.3
CN(C)c1ccc(/C=N/NC(=O)C(=O)/C=C2\NC3(CCCC3)Cc3ccccc32)cc1	42.5*	-18.5	-5.2	42.4	28.3	18.9
COc1ccc(CN(C(=O)CN2C(=O)C(C)Oc3ccccc32)C2CCCC2)c(OC)c1 (centres undefined)	41.4*	-10.5	-17.3	43.6	30.8	28.9
O=C(O)CC/C(=N\Nc1ccc(Cl)cc1)c1cccs1	41.5*	18.7	85.3	36.0	9.8	13.6
CC(C)(C)c1ccc(S(=O)(=O)C(C)(C)C)cc1	6.1	-19.5	17.5	10.4	-6.4	.
CC1(C)CC(=O)C=C(Nc2ccc([N+](=O)[O-])cc2)C1	-1.3	-9.4	-11.6	7.5	6.3	.
CN(CC(=O)Nc1c(Cl)cccc1Cl)C(=O)C1CC(=O)N(Cc2ccccc2)C1 (centres undefined)	-12.1	18.9	0.4	-2.0	1.3	.
CCc1ccc(CNC(=O)c2cc3c(C)nc4ccccc4c3o2)cc1	42.6*	3.7	-6.4	42.7	-3.9	16.6
O/N=C\c1ccc(-c2ccccc2)o1	15.0	-13.9	4.0	22.6	8.6	.
CC1=CC(C)(C)Nc2ccc(OC(=O)c3cccnc3)cc21	40.4*	11.5	49.6	32.7	13.2	24.6
COc1ccc2c(c1)OC[C@H]1[C@H]2N2C(=O)c3cc(OC)ccc3NC(=O)[C@@]2(C)[C@H]1c1ccccc1	44.2*	112.6*	355.8*	17.7	14.6	3.9
CCc1nc(SCc2nc3ccccc3[nH]2)c2oc3ccccc3c2n1	40.2*	13.3	-33.4	26.2	9.6	19.1
O=C(N/N=C/c1ccc([N+](=O)[O-])s1)c1cccc(Br)c1	52.5*	34.7	132.5	39.3	30.4	25.8
Cc1ccc(C2CC2C(=O)NNC(=S)Nc2ccc(Cl)cc2)cc1 (centres undefined)	46.5*	11.1	1.0	4.0	6.8	31.4
